Measurements reported in PubChem BioAssay (NCI).
Compounds without any hit were thinned out: in the full panel of roughly 83,000, 20% have a hit.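 Growth was measured after 48 h exposure to one concentration of compound in 96-well plates. Values under 10 count as active.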 Active and inactive are the calls of the source.

System: SW-620 colon
Assay: NCI-60 one-dose screen, 48 h (100 = growth as untreated, 0 = no growth, -100 = all killed)
Settings: 10 µM unless noted

Compound | growth
c1c[nH]c(CNC2CCCCC2)c1 | 102% (inactive)
COc1ccc2c(c1)CCCN2c1c2ccccc2nc2ccccc12 | 24.7% (inactive)
CC/C=C/C/C=C/C/C=C/C/C=C/C/C=C/C/C=C/CCC(=O)Nc1ccn([C@@H]2O[C@H](CO)[C@@H](O)C2(F)F)c(=O)n1 | 30.8% (inactive)
Cc1ccc2nc(NC(=O)CSc3nc(-c4ccccc4)c(C#N)c(=O)n3Cc3ccccc3)sc2c1 | 87.4% (inactive)
NNC(=O)c1nc(N)n(-c2ccc(S(N)(=O)=O)cc2)n1 | 96% (inactive)
O=C(CC(SCc1ccccc1)c1ccccc1)c1ccccc1 (centres undefined) | 83.5% (inactive)
COC1=C(OC)C(=O)C(OC)=C(OC)C1=O | 101% (inactive)
COC(=O)CCC1=C(C)C2=NC1=CC1=NC(=CC3=NC(=Cc4[nH]c(/c(=C(/C)O)c4C)=C2)C(C(C)=O)=C3C)C(C)=C1CCC(=O)OC | 103% (inactive)
CC1=CN2C(=O)C3C4=C(CCCC4)SC3N=C2CN1c1c(C)cccc1C (centres undefined) | 88.9% (inactive)
O=C(Nc1cccc(Oc2nnc(Cl)c3ccccc23)c1)Nc1ccc(Cl)c(C(F)(F)F)c1 | -62.9% (active)
CN1CCN(CCCOc2ccc3nc(Nc4ccc(F)c(F)c4)ccc3c2)CC1 | -32.2% (active)
COc1ccccc1NC(=O)N/C(N)=N/c1nc2ccccc2s1 | 25.6% (inactive)
Cc1ccc(Nc2nc(N)nc(CSCC(=O)NN)n2)cc1 | 98.9% (inactive)
CC1CC(C(C)(C)C)C(=O)C(C(C)(C)C)C1 (centres undefined) | 101% (inactive)
O=C(O)c1ccc2c(c1Cl)C(=O)c1ccccc1C2=O | 107% (inactive)
N=c1sc(Cc2ccc(Cl)cc2)cn1CC(=O)c1ccc(F)cc1 | 53.5% (inactive)
CCCCn1c(=O)c2c(nc3n2CCCN3CCc2ccc(OCC(=O)NCCN(CC)CC)cc2)n(CCCC)c1=O | 79.2% (inactive)
COc1ccc(NC(=O)c2nc(-c3cc(OC)c(OC)c(OC)c3)n(-c3cccc4ccccc34)n2)cc1OC | 61.5% (inactive)
O=C1CCc2c(sc3[nH]c(=S)n(-c4ccc(OC(F)(F)F)cc4)c(=O)c23)C1 | 19.9% (inactive)

Compound | growth
C[C@@]1(CCC#N)[C@H]2CC[C@@H]3[C@H]4[C@H](C(=O)/C=C/c5cccnc5)CC[C@]4(C#N)CC[C@@]3(C)[C@]2(C)CC[C@H]1C(=O)/C=C/c1cccnc1 | 37.2% (inactive)
Cc1c(C)c2c(c(C)c1OCC(=O)O)CC[C@@](C)(CCC[C@@H](C)CCC[C@@H](C)CCCC(C)C)O2 | -41.8% [50 µM] (active)
O=C(NCCCNc1cc(-c2cn(-c3ccccc3)nc2-c2cccc(O)c2)ccn1)c1ccc(F)cc1 | 5.38% (active)
Cn1c(-c2c(N)n(Cc3ccc(C(F)(F)F)cc3)c3nc(C#N)c(C#N)nc23)nc2ccccc21 | 6.57% (active)
Nc1nc(N)c2c(n1)NC(c1ccccc1)C1CCc3ccccc3C1=N2 (centres undefined) | 58.9% (inactive)
COc1ccc2[nH]c(O)c(/C=c3/cc4c(c(-c5cc(OC)c(OC)c(OC)c5)n3)=Nc3ccccc3-4)c2c1 | 62.8% (inactive)
CCOC(=O)c1c2ncccc2n2c(=O)n(-c3ccccc3C)nnc12 | 117% (inactive)
COc1cccc(C(=O)NCCCNc2cc(-c3cn(-c4ccccc4)nc3-c3cccc(OC)c3)ccn2)c1 | 54.4% (inactive)
N[C@@H](CCCCNCC(=O)O)C(=O)O | 101% (inactive)
CC(CCc1ccc(Cl)c(Cl)c1)NCc1ccc(C(C)(C)C)cc1 (centres undefined) | 80.2% (inactive)
O=Cc1ccc(O)c2ncccc12 | 21.5% (inactive)
CCCCOc1nc2ccccc2cc1C1CNC(=O)c2ccccc2N1 (centres undefined) | 20.9% (inactive)
COc1ccc2occ(C3=C(c4c[nH]c5ccccc45)C(=O)N(O)C3=O)c2c1 | 89.2% (inactive)
N#CC1=C(NC=O)Oc2c(ccc3ccccc23)C1c1ccccc1 (centres undefined) | 21.3% (inactive)
Fc1c[c-]c(-c2ccccn2)c(F)c1.[CH3-].[Pt+2].c1ccc(P(C[PH+](c2ccccc2)c2ccccc2)c2ccccc2)cc1 | -63.5% (active)
N=C1C(c2nc(-c3ccc(Br)cc3)cs2)=C(O)CN1CC1CCCO1 (centres undefined) | 60% (inactive)
NS(=O)(=O)c1cnccc1Sc1ccncc1S(N)(=O)=O | 113% (inactive)
N#Cc1c(-c2ccccn2)[nH]c(=S)[nH]c1=O | 105% (inactive)

System: MCF7 breast
Assay: as above
Settings: 10 µM unless noted

Compound | growth
c1c[nH]c(CNC2CCCCC2)c1 | 103% (inactive)
COc1ccc2c(c1)CCCN2c1c2ccccc2nc2ccccc12 | 20.8% (inactive)
CC/C=C/C/C=C/C/C=C/C/C=C/C/C=C/C/C=C/CCC(=O)Nc1ccn([C@@H]2O[C@H](CO)[C@@H](O)C2(F)F)c(=O)n1 | 14.3% (inactive)
Cc1ccc2nc(NC(=O)CSc3nc(-c4ccccc4)c(C#N)c(=O)n3Cc3ccccc3)sc2c1 | 86.2% (inactive)
NNC(=O)c1nc(N)n(-c2ccc(S(N)(=O)=O)cc2)n1 | 102% (inactive)
O=C(CC(SCc1ccccc1)c1ccccc1)c1ccccc1 (centres undefined) | 14.6% (inactive)
COC1=C(OC)C(=O)C(OC)=C(OC)C1=O | 99.5% (inactive)
COC(=O)CCC1=C(C)C2=NC1=CC1=NC(=CC3=NC(=Cc4[nH]c(/c(=C(/C)O)c4C)=C2)C(C(C)=O)=C3C)C(C)=C1CCC(=O)OC | 98.2% (inactive)
CC1=CN2C(=O)C3C4=C(CCCC4)SC3N=C2CN1c1c(C)cccc1C (centres undefined) | 112% (inactive)
O=C(Nc1cccc(Oc2nnc(Cl)c3ccccc23)c1)Nc1ccc(Cl)c(C(F)(F)F)c1 | -35.6% (active)
CN1CCN(CCCOc2ccc3nc(Nc4ccc(F)c(F)c4)ccc3c2)CC1 | 11.8% (inactive)
COc1ccccc1NC(=O)N/C(N)=N/c1nc2ccccc2s1 | 20.3% (inactive)
Cc1ccc(Nc2nc(N)nc(CSCC(=O)NN)n2)cc1 | 94.3% (inactive)
CC1CC(C(C)(C)C)C(=O)C(C(C)(C)C)C1 (centres undefined) | 108% (inactive)
O=C(O)c1ccc2c(c1Cl)C(=O)c1ccccc1C2=O | 94% (inactive)
N=c1sc(Cc2ccc(Cl)cc2)cn1CC(=O)c1ccc(F)cc1 | 55% (inactive)
CCCCn1c(=O)c2c(nc3n2CCCN3CCc2ccc(OCC(=O)NCCN(CC)CC)cc2)n(CCCC)c1=O | 36.6% (inactive)
COc1ccc(NC(=O)c2nc(-c3cc(OC)c(OC)c(OC)c3)n(-c3cccc4ccccc34)n2)cc1OC | 26.2% (inactive)
O=C1CCc2c(sc3[nH]c(=S)n(-c4ccc(OC(F)(F)F)cc4)c(=O)c23)C1 | 44.5% (inactive)

Compound | growth
C[C@@]1(CCC#N)[C@H]2CC[C@@H]3[C@H]4[C@H](C(=O)/C=C/c5cccnc5)CC[C@]4(C#N)CC[C@@]3(C)[C@]2(C)CC[C@H]1C(=O)/C=C/c1cccnc1 | 39.4% (inactive)
Cc1c(C)c2c(c(C)c1OCC(=O)O)CC[C@@](C)(CCC[C@@H](C)CCC[C@@H](C)CCCC(C)C)O2 | 15.6% [50 µM] (inactive)
O=C(NCCCNc1cc(-c2cn(-c3ccccc3)nc2-c2cccc(O)c2)ccn1)c1ccc(F)cc1 | 13.7% (inactive)
Cn1c(-c2c(N)n(Cc3ccc(C(F)(F)F)cc3)c3nc(C#N)c(C#N)nc23)nc2ccccc21 | 8.74% (active)
Nc1nc(N)c2c(n1)NC(c1ccccc1)C1CCc3ccccc3C1=N2 (centres undefined) | 18.7% (inactive)
COc1ccc2[nH]c(O)c(/C=c3/cc4c(c(-c5cc(OC)c(OC)c(OC)c5)n3)=Nc3ccccc3-4)c2c1 | 23.4% (inactive)
CCOC(=O)c1c2ncccc2n2c(=O)n(-c3ccccc3C)nnc12 | 77.5% (inactive)
COc1cccc(C(=O)NCCCNc2cc(-c3cn(-c4ccccc4)nc3-c3cccc(OC)c3)ccn2)c1 | 37.5% (inactive)
N[C@@H](CCCCNCC(=O)O)C(=O)O | 105% (inactive)
CC(CCc1ccc(Cl)c(Cl)c1)NCc1ccc(C(C)(C)C)cc1 (centres undefined) | 80.8% (inactive)
O=Cc1ccc(O)c2ncccc12 | 7.29% (active)
CCCCOc1nc2ccccc2cc1C1CNC(=O)c2ccccc2N1 (centres undefined) | 21.2% (inactive)
COc1ccc2occ(C3=C(c4c[nH]c5ccccc45)C(=O)N(O)C3=O)c2c1 | 82.5% (inactive)
N#CC1=C(NC=O)Oc2c(ccc3ccccc23)C1c1ccccc1 (centres undefined) | 17.5% (inactive)
Fc1c[c-]c(-c2ccccn2)c(F)c1.[CH3-].[Pt+2].c1ccc(P(C[PH+](c2ccccc2)c2ccccc2)c2ccccc2)cc1 | 6.04% (active)
N=C1C(c2nc(-c3ccc(Br)cc3)cs2)=C(O)CN1CC1CCCO1 (centres undefined) | 78.4% (inactive)
NS(=O)(=O)c1cnccc1Sc1ccncc1S(N)(=O)=O | 88.9% (inactive)
N#Cc1c(-c2ccccn2)[nH]c(=S)[nH]c1=O | 95.1% (inactive)
